Assay results published in PubChem BioAssay (NCI).
The panel holds about 79,000 compounds, 15% with a hit somewhere; the sample as a whole holds those more often. Values without a mark were called inactive. Calls of active or inactive are those of the source. No stated cut-off is given here; in the data, active means growth inhibition above about 70%; inactive means the rest.

Tests used:
[1] = NCI Yeast Anticancer Drug Screen. Data for the rad50 strain (AID 155);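 further: 0% = growth of vehicle-only cultures of the same strain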; conditions: S. cerevisiae rad50 strain growth inhibition; at 50.0 µM; hits give high values
Summary of the method: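 Yeast carrying a defined DNA repair defect were exposed to test compounds, and growth was compared with vehicle-treated controls to give percent inhibition.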

[2] = NCI Yeast Anticancer Drug Screen. Data for the mec2-1 strain (AID 157); conditions: S. cerevisiae mec2-1 strain, at 50.0 µM, hits give high values
Summary of the method: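 Growth inhibition is read against vehicle-treated controls after compound exposure of the mec2-1 yeast strain, which is defective in DNA damage repair or cell cycle control.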

[3] = NCI Yeast Anticancer Drug Screen. Data for the sgs1 mgt1 strain (AID 161);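 further: 0% = growth of cultures given vehicle only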; conditions: S. cerevisiae sgs1 mgt1 strain, at 50.0 µM, hits give high values
Summary of the method: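 Growth of a repair-deficient yeast mutant was monitored after compound treatment and expressed as inhibition relative to vehicle-treated cultures.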

[4] = NCI Yeast Anticancer Drug Screen. Data for the cln2 rad14 strain (AID 165);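 further: 0% = growth equal to vehicle treated cultures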; conditions: S. cerevisiae cln2 rad14 strain, at 50.0 µM, hits give high values
Summary of the method: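 Growth inhibition, relative to vehicle-treated controls, is the read-out. The test organism is a yeast strain with defined genetic alterations, cln2 rad14.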

[5] = NCI Yeast Anticancer Drug Screen. Data for the bub3 strain (AID 167); conditions: S. cerevisiae bub3 mutant strain, at 50.0 µM, hits give high values
Summary of the method: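 Compounds were applied to a genetically altered yeast strain carrying a cell-cycle control defect. Growth inhibition was scored against vehicle-treated controls.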

[6] = NCI Yeast Anticancer Drug Screen. Data for the mlh1 rad18 strain (AID 175); conditions: S. cerevisiae mlh1 rad18 strain growth inhibition; at 50.0 µM; hits give high values
Summary of the method: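 Cells of a genetically altered yeast strain, deficient in DNA damage repair, were treated with compound. Their growth was then compared with that of vehicle-treated cultures to give inhibition.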

Compound	growth inhibition [1]	growth inhibition [2]	growth inhibition [3]	growth inhibition [4]	growth inhibition [5]	growth inhibition [6]
CCCCCCN(CCCCCC)C1C=CCCC1 (centres undefined)	-5.4%	-11.2%	0.25%	-32.6%	-2.2%	-4.15%
NCCN.O=C([O-])[O-].O=C([O-])[O-].[Co+3].[K+]	1.5%	4.6%	5.2%	13.2%	-8.9%	-5.55%
ClCCCN1CCN(CCCl)CC1	-11.6%	-10.1%	-1.75%	3.2%	-13.8%	-21.5%
CC1(C)N=C(N)N=C(N)N1c1ccc(CCCCc2cc(Cl)ccc2S(=O)(=O)F)c(Cl)c1	99.3% (active)	99.7% (active)	99.5% (active)	98.4% (active)	98.5% (active)	99.6% (active)
CC1(C)CC(N2CCCCC2)=CC(=[N+]2CCCCC2)C1	-6.55%	-2%	22.3%	0.1%	-5.85%	-10.6%
N#CS.N=C=S.O=N[O-].[Co+3].[NH-]CC[NH-].[NH-]CC[NH-]	-6.55%	6.3%	8.25%	-34%	50.7%	12.7%
Oc1ccc(Nc2ncnc3nc[nH]c23)cc1CN(CCCl)CCCl	-5.85%	-5.8%	3.95%	-45.4%	-15.5%	3.65%
c1cc2c(cc1NC1=NCCO1)OCO2	-23.2%	-18.8%	-3.65%	0.7%	-13.8%	-25.2%
C=C(Br)C[N+]12CN3CN(CN(C3)C1)C2	-2%	-6.55%	2.15%	-6.95%	2.7%	-17.2%
C=CCOC(=O)Cc1ccccc1	20.5%	-5.35%	4.9%	-31.9%	-39.2%	-3.9%
ClCCN(CCCl)c1ccc2c(c1)Cc1cc(Br)ccc1-2	15%	2%	40.7%	30.8%	2.6%	6.9%
C[N+](C)(C)CC1CCCC(C[N+](C)(C)C)C1=NO (centres undefined)	24.9%	12.1%	-4.85%	19.7%	-1.5%	20.6%
O=C(COc1cccc(Cl)c1Cl)Nc1ccc[n+](Cc2ccc(S(=O)(=O)F)cc2)c1	20.4%	0.15%	-5.45%	31.2%	7.4%	28.6%
CC(C)NCC(O)c1ccc(Cl)c(Cl)c1 (centres undefined)	-28.6%	-40%	-14%	7.25%	-27.2%	-33.8%
C/C=C\CC1(C/C=C/C)C(=O)NC(=O)NC1=O	2.25%	-7.45%	-5.05%	-17.6%	-8.9%	1.25%
CC(=O)O[C@H]1CC[C@@]2(C)[C@H](CC[C@@H]3[C@@H]2CC[C@]2(C)[C@@H](c4ccc(=O)oc4)C[C@H]4O[C@]342)C1	53%	7.05%	29.5%	13.9%	8.45%	17.4%
O=c1[nH]cc(N=Cc2ccccc2F)c(=O)[nH]1.[Cl][Pt][Cl]	20.6%	6.15%	24.7%	26.9%	-0.2%	8.95%
O=P1(N(CCCl)CCCl)Oc2ccc(Cl)cc2Sc2c(ccc(Cl)c2Cl)O1 (centres undefined)	43.5%	7.9%	40.5%	40.5%	35.4%	46.7%
Cc1nc2cccc(F)c2c(=O)n1-c1nnc(C(F)(F)F)s1	16.9%	8.8%	16.5%	10.8%	-6.4%	15.5%
[N-]=[N+]=CC(=O)C1(C(=O)C=[N+]=[N-])CC1	-14.7%	-11.2%	-41%	-18.1%	-16.9%	-27.1%

Compound	growth inhibition [1]	growth inhibition [2]	growth inhibition [3]	growth inhibition [4]	growth inhibition [5]	growth inhibition [6]
O=NNc1cccnc1	-1.05%	-17.1%	-2.35%	4.45%	-4.8%	-38%
O=C1NC(=O)C2(CCOCC2)C(=O)N1	-5.15%	3.3%	-19.1%	-18.4%	-17.5%	0.15%
CN(C)C(=O)Oc1ccc(C2CCCN2C)cn1 (centres undefined)	3.95%	5.45%	3.75%	-13.1%	-6%	-22.7%
CCOC(C(=O)O)(c1ccccc1)c1ccccc1	-0.55%	22.2%	18.5%	-10.1%	19.5%	22.8%
CCCCOP(=O)(OCCCC)Oc1ccc2ccccc2c1	93.1% (active)	93.2% (active)	95.4% (active)	92.8% (active)	95.1% (active)	95.4% (active)
CC(C)(C)Nc1ccccc1.[C-]#[O+].[C-]#[O+].[C-]#[O+].[Cr]	-7.75%	-2.3%	-0.55%	10.3%	28.4%	6.3%
N#CC(C#N)=Cc1ccc(F)cc1	-6.85%	5%	-18.7%	-15.7%	16.1%	-15.5%
Clc1ccc([C@H]2N[C@@H]2c2ccccn2)cc1	11.2%	16.1%	13.7%	-8.45%	9.15%	-5.55%
COc1ccc(C(=O)/C=C/c2ccccc2)cc1	2.05%	-7.25%	30.1%	2.45%	42.4%	19.4%
Cc1cc(Nc2ccc(N(CCCl)CCCl)cc2)c(C)cc1O	31.7%	10%	5.75%	-5.85%	-4.15%	6.8%
O=C(O)c1ccc(=O)[nH]c1	25.6%	7.85%	10.2%	-22.1%	13.9%	19.6%
Nc1ccc(Sc2ccc(N)cc2)cc1	15.5%	0.35%	-0.6%	-53.1%	-8.25%	23.1%
CS(=O)(=O)Oc1c(Cl)cc(S(=O)(=O)F)cc1Cl	66.2%	75% (active)	82.8% (active)	45.6%	53.5%	40.1%
OCCSCSCCO	-5.8%	-8.8%	5.8%	10.2%	-2.8%	0.8%
COc1ccc(C(O)(C(=O)O)c2ccc(OC)c(OC)c2)cc1OC	5.6%	-1.25%	-1.7%	-13.9%	8%	0.2%
CN(C)C1=C(N2CC2)C(=O)C(N(C)C)=C(N2CC2)C1=O	17.2%	9.9%	14.6%	9.3%	1%	23.7%
CC(=O)O[C@H]1CC[C@]2(C)[C@H]3CC[C@]4(C)[C@@H](OC(C)=O)CC[C@H]4[C@@H]3[C@H](C=O)[C@]2(O)C1	7.9%	4.35%	-8.6%	4.25%	-0.75%	8.7%
C(#CP(c1ccccc1)c1ccccc1)c1ccccc1	62.5%	34.5%	74.8% (active)	20.1%	76.8% (active)	85.5% (active)
O=[N+]([O-])c1cc([As](=O)(O)O)ccc1S(=O)(=O)O	-0.6%	7.65%	7%	-3%	9.2%	2.2%
